Results taken from PubChem BioAssay AID686978 (National Center for Advancing Translational Sciences (NCATS), 2013).
Hit rate of the full screen: of about 420,000 compounds, about 64,000 (15%) were called active. Roughly 27% stayed inconclusive and do not appear here. The list is a sample of the results. Unmarked numbers belong to inactive results. The call rests on the fitted dose curve; in most records, active means well fitted inhibition curve with a large enough effect; inconclusive means small, poorly fitted or top-dose-only effect; inactive means flat fitted curve, though single readings scatter.

Experiment: qHTS for Inhibitors of human tyrosyl-DNA phosphodiesterase 1 (TDP1): qHTS in cells in absence of CPT; further: nearly all actives have a fitted effect of over 55% in size
Conditions: DT40 Tdp1-/- hTDP1 cells, no CPT, ATP luminescence, 48 h; activity change, negative = growth inhibition: at 46.2 µM (top of the series)
Procedure, shortened: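 Growth kinetics read by CellTiter-Glo luminescence after ≥48 hr at 37 °C. Cells: DT40 Tdp1-/- stably carrying human TDP1, 400 per well, compound exposure in the absence of CPT (DMSO vehicle).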
On the % scale 0 is the no-effect control and ±100 the full control effect; potency means the concentration at half of the fitted maximal effect.

Row | SMILES | Potency | activity change, negative = growth inhibition
1 | C=CCn1c2ccccc2c2nnc(SC(CC)C(=O)Nc3nc(C)c(C(=O)OCC)s3)nc21 (stereo unspecified) | 8.2 µM (active) | 
2 | COc1cccc(OC)c1CN(C)C(=O)c1cnccc1C(F)(F)F |  | -0.155%
3 | Cc1ccccc1C(=O)NCCN=C1NS(=O)(=O)c2ccccc21 |  | 17.6%
4 | COc1ccc(C(=O)N(Cc2ccccc2)c2ccc(C)cc2)cc1S(=O)(=O)N1CCOCC1 | 14.6 µM (active) | 
5 | Cc1ccc2nc(-c3ccncc3)cc(C(=O)Nc3ccc(OC(F)F)cc3)c2c1 | 9.2 µM (active) | 
6 | COc1ccc(CNC(=O)CN2C(=O)NC3(CCCc4sccc43)C2=O)cc1 (stereo unspecified) |  | -2.19%
7 | CC1C(C)N(C(=O)CCl)c2ccccc2N1C(=O)CCl (stereo unspecified) | 0.58 µM (active) | 
8 | CCC(C(=O)Nc1c(C)cccc1C)n1c(-c2cc(C)cs2)nc2ccccc21 (stereo unspecified) |  | -14.6%
9 | COc1ccc(S(=O)(=O)NNC(=O)Nc2ccc(C)cc2)c(OC)c1 |  | -20.2%
10 | O=C(Nc1ccccn1)C1CCN(S(=O)(=O)c2ccccc2)CC1 |  | -16.5%
11 | Cc1cc(Cl)c(S(=O)(=O)N(C)C)cc1OCC(N)=O |  | -0.809%
12 | CN1C(=O)/C(=C/C=C2\SCCN2C)OC1=S |  | -19.2%
13 | COc1ccc(C(=O)NCC2CCCO2)cc1S(=O)(=O)NCc1ccc(Cl)cc1 (stereo unspecified) |  | -20.6%
14 | Cc1ccc(-c2cc(C(=O)N/N=C/C=C/c3ccccc3)n[nH]2)o1 |  | -12.2%
15 | CCOC(=O)N1CCN(C(=O)c2ccc3nc4cc(Cl)ccc4c(=O)n3c2)CC1 |  | -13.1%
16 | Cc1cc(C(=O)CC#N)c(C)n1-c1c(C)n(C)n(-c2ccccc2)c1=O |  | 8%
17 | CCOc1nc(NCCN2CCOCC2)nc(Nc2ccc(C)cc2)n1 |  | -0.278%
18 | Cc1ccc(C)n1-c1nnc(N2CCC(C(=O)NCc3ccccc3Cl)CC2)s1 | 18.4 µM (active) | 
19 | COc1cccc(-n2c(SCC(=O)NC3CCCCC3)nc3n[nH]c(C)c3c2=N)c1 | 18.4 µM (active) | 
20 | O=c1ccn(Cc2ccccc2Cl)cc1 |  | -7.73%
21 | Cc1ccc(-n2c(SCC(=O)Nc3ncc(Cl)cc3Cl)nc3ccccc32)cc1 | 13 µM (active) | 
22 | Cn1cc(/C=C/C(=O)N2CCCC(C(=O)c3ccc(C(F)(F)F)cc3)C2)cn1 (stereo unspecified) |  | -27.1%
23 | Brc1ccc(CSc2ccc(-c3ccco3)nn2)cc1 |  | 5.7%
24 | CCCNC(=O)COc1coc(CN2CCN(Cc3ccccc3)CC2)cc1=O |  | 11.7%
25 | CC1CCCCC1NC(=O)CN1CCC(O)(c2ccc3c(c2)OCO3)CC1 (stereo unspecified) |  | -19.2%
26 | O=C(Nc1nonc1-c1ccc(Cl)cc1)c1ccco1 |  | -16.8%

Row | SMILES | Potency | activity change, negative = growth inhibition
27 | Cn1c(SCC(=O)N2CCCC2)nnc1-c1cccs1 |  | -2.82%
28 | COc1cc(/C=N/Nc2nc3ccccc3s2)ccc1O | 1.3 µM (active) | 
29 | CN(C)/C(=N\OC(=O)c1ccccc1)c1nonc1N |  | -6.06%
30 | COc1ccc(CCNc2nc(-c3ccc(Cl)cc3)cc(C(F)(F)F)n2)cc1OC | 25.9 µM (active) | 
31 | O=C(c1ccccc1)c1ccc(OCC(O)CN2CCCC2)cc1 (stereo unspecified) |  | -13%
32 | CCCCn1c(N)c(N(CCOC)C(=O)c2cccc(OCc3ccccc3)c2)c(=O)[nH]c1=O |  | 1.24%
33 | CCOc1cccc(NC(=O)c2ccc(F)c(S(=O)(=O)N(CC)c3cccc(C)c3)c2)c1 | 25.9 µM (active) | 
34 | C[C@H]1CN([C@@H](C)CO)C(=O)CCCn2nncc2CO[C@@H]1CN(C)S(=O)(=O)c1cccc(C#N)c1 |  | 3.79%
35 | CSc1nc(-c2ccccc2Cl)nc2c1Cc1c(CO)cnc(C)c1O2 | 18.4 µM (active) | 
36 | CCOC(=O)Cn1nnnc1C |  | -9.63%
37 | COc1ccc(C(=O)OCC(=O)Nc2ccc3[nH]c(=O)[nH]c3c2)c(OC)c1OC |  | -5.45%
38 | Cn1c(=O)c2cc(NC(=O)NCCc3cccs3)ccc2n1Cc1cccc(C(F)(F)F)c1 | 23.1 µM (active) | 
39 | Cn1c(=O)cc(SCC(=O)N2CCCC2)c2cc(Cl)ccc21 |  | -14.8%
40 | COCc1nnc(NC(=O)c2ccc3c(c2)OCO3)s1 |  | -3.94%
41 | COc1ccc(/C=C(\C#N)C(=O)OCC(=O)N(C)C2CCS(=O)(=O)C2)cc1 (stereo unspecified) |  | 6.36%
42 | CC(C)=C1SC(N2CCN(c3cccc(C)c3)CC2)=NC1=O | 20.6 µM (active) | 
43 | CCN(C(=O)Cn1c(=O)nc(-c2ccccc2)c2cc(Cl)ccc21)c1cccc(C)c1 |  | -6.07%
44 | CCC(=O)Nc1ccc(C(=O)Nc2cc(C)on2)cc1 |  | 2.69%
45 | COc1ccc(-c2nn3c(-c4ccc(OC)cc4)nnc3c3ccccc23)cc1 |  | 1.41%
46 | Cc1ccc(S(=O)(=O)NC(C(=O)N2CCOCCOCCOCCOCC2)c2ccccc2)cc1 (stereo unspecified) |  | -13.9%
47 | Cc1ccc(-c2c3c(=O)n(C)c(=O)n(C)c3cn2-c2ccccc2O)cc1 |  | -4.34%
48 | COc1cc(OC)cc(/C(N)=N/O)c1 |  | 0.324%
49 | O=C(c1cccc([N+](=O)[O-])c1)N1CCN(Cc2ccccc2)CC1 |  | 6.66%
50 | CCOC(=O)CSc1nnc(CNC(=O)c2cccs2)n1-c1ccccc1 |  | 3.51%
51 | O=C(c1ccco1)N1CCC[C@@]2(CCN(Cc3nccs3)C2)C1 |  | -12.2%
